What is called AC50 is the concentration giving half of the maximal activity seen.

We go through 16 compounds from PubChem BioAssay (EPA / NIEHS).

Active and inactive are the calls of the source. Rule for the calls: active = hit-call score of the fitted dose curve at least 0.9, where 1 is the maximum; inactive = score below 0.9.

The assay in a line: STM_H9_OrnithineISnorm_perc: Stemina devTOX quickPredict H9 human embryonic stem cell (hESC)-based Assay for Ornithine (ORN) Metabolite Biomarker, Normalized (AID 2283712).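 Note: ornithine released into spent medium during last day measured by mass spectrometry.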 The source says:
STM_H9_secretome utilizes undifferentiated H9 cells to measure relative changes in two metabolites, ornithine (ORN) and cystine (CYSS) in the secretome, targeting a critical drop in the ORN/CYSS ratio as a biomarker for developmental toxicity.STM_H9_OrnithineISnorm is one of 10 components calculated in the STM_H9_secretome assay. It measures the integrated area of the endogenous ornithine normalized to the spiked-in isotopically labeled standard and to the median value of the 0.1% DMSO neutral control treatment using UPLC-HRMS technology.Data from the assay component STM_H9_OrnithineISnorm_perc was analyzed at the assay endpoint STM_H9_OrnithineISnorm_perc in the positive analysis fitting direction relative to DMSO as the negative control and baseline of activity. Using a type of binding reporter, gain or loss-of-signal activity can be used to understand relative metabolite change.
H9 hESCs maintained in a pluripotent state were exposed to test compound for 72h with chemical replenishment with media replacement every 24h. Cell-conditioned media from the final 24-h treatment period was collected for analysis of the targeted biomarker, and cell viability of the corresponding cell layer was assessed. The chemical library was tested in blinded fashion. Each test plate included 1uM Methotrexate (MTX; Selleck Chemicals, Houston, Texas) as a positive reference, 5 nM MTX as a negative reference, 0.1% DMSO as the neutral (vehicle) control, and sample-level media blanks.H9 cell-conditioned media from the final 24-h treatment period was collected for analysis of the targeted biomarker and cell viability was measured from the corresponding cell layer. Cell viability was measured using the CellTiter-Fluor assay (Promega, Madison, Wisconsin) based on proteolytic cleavage of a substrate to fluorescent signal proportional to the number of living cells. The cell viability Relative Fluorescence Unit (RFU) was background corrected and normalized to mean RFU of the neutral control (0.1% DMSO). The collected H9-cell-conditioned media samples were processed for targeted biomarker analysis as described (Palmer et al., 2013). Briefly, spent media samples were deproteinized (40% acetonitrile) and processed for UPLC-HRMS. Data acquisition was performed using 4 separate UPLC-HRMS systems, consisting of an Agilent 1290 Infinity LC system (Agilent Technologies) interfaced with an Agilent high-resolution mass spectrometer (models G6520A, G6520B, G6530A, and G6224A). A Waters Acquity UPLC BEH Amide column (2.1mm x 50mm, 1.7lm particle size; Waters, Milford, Massachusetts) maintained at 40C was applied for separation of metabolites using a 6.5min solvent gradient with 0.1% formic acid in water and 0.1% formic acid in acetonitrile (1.0ml/min flow rate). Data were acquired using MassHunter Acquisition software (version B 04.00, Agilent Technologies). The extracted ion chromatogram (EIC) areas for ORN, CYSS, and their respective spike-in C13-standards were determined using the Agilent MassHunter Quantitative Analysis software, version B.05.00 or newer (Agilent Technologies), and data were normalized as described in Palmer et al. (2017).
In the case of `O=C(OCCOCCOC(=O)c1ccccc1)c1ccccc1`, the outcome was inactive. Regarding `c1ccc2c(c1)ccc1ccccc12`, the AC50 is 88.8 µM (active). As to `Cc1cc(CCN2CCN(c3nsc4ccccc34)CC2)cc2c1NC(=O)CC2(C)C`, the AC50 was 5 µM (active). Take `CCCCCCCCCCCCc1ccccc1S(=O)(=O)O`: the AC50 is 0.00695 µM (active). Regarding `CCc1ccc(CCOc2ccc(CC3SC(=O)NC3=O)cc2)nc1` (stereo unspecified), the AC50 was 72.1 µM (active). `COc1ccc([N+](=O)[O-])cc1N`: the result was inactive. Turning to `C#C[C@]1(O)CC[C@H]2[C@@H]3CCC4=CC(=O)CC[C@@H]4[C@H]3CC[C@@]21C`, the AC50 was 74.6 µM (active). As for `CN1CCC[C@H]1c1cccnc1`, the outcome was inactive.

With `CCN(CC)CCNc1ccc(CNC=O)c2sc3ccc(OC)cc3c(=O)c12`, the AC50 is 7.85 µM (active). As to `CN(C)C=O`, the result was inactive. Still for that read-out and setting: as for `N#C[C@@H]1CC(F)(F)CN1C(=O)CNC1CC2CCC(C1)N2c1ncccn1` (stereo partly specified), the entry is “inactive”. On to `CN1CCN(c2ccccc2/C=C2\SCCN(c3ccc(Cl)c(Cl)c3)C2=O)CC1`, for which the AC50 was 6.56 µM (active).

As for `Nc1cccc2c(N)cccc12`, the result was inactive. Consider `CC1=C(/C=C/C(C)=C/C=C/C(C)=C/C(=O)O)C(C)(C)CCC1`, for which the AC50 was 0.0785 µM (active). Regarding `O=C(O)Cc1cc(I)c(Oc2cc(I)c(O)c(I)c2)c(I)c1`, the result was inactive. Take `C[C@@H]1C[C@H]2[C@@H]3CCC4=CC(=O)C=C[C@]4(C)[C@@]3(F)[C@@H](O)C[C@]2(C)[C@@]1(O)C(=O)COP(=O)(O)O`: the outcome was inactive.
